For part of these data: Results with a measured potency or affinity are listed apart. The source made the active and inactive calls.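 The calls were made as follows, unless noted: active = primary screen inhibitor hit that blocks the TRPC4 channel at some tested dose, yielding a dose curve; inactive = the rest.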
Key:
[1] = test system: TRPC4 beta (transient receptor potential cation channel C4), mouse; experiment: activators of mouse TRPC4 channel, confirmation, cell-based, Fluo4 calcium, HEK293 TRPC4beta/mu-opioid, duplicates, 10 µM (AID 2426;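 active = fluorescence ratio normalized to control raised more than 50% in primary screen plus both repeat runs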;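 as to activation: percent rise of integrated ratio over buffer wells lacking compound which define 0%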); conditions: Fluo4 calcium fluorescence, at 10 µM; active compounds read high
[2] = test system: transient receptor potential cation channel C4 beta (TRPC4), mouse; experiment: activators of mouse TRPC4 channel, confirmation, cell-based, second round, Fluo4, HEK293 TRPC4beta/mu-opioid, 1 µM (AID 2461;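 active = primary screen active and over 50% activation in each of two duplicate runs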); conditions: Fluo4 calcium fluorescence, at 1 µM; active compounds read high
[3] = test system: TRPC4 (transient receptor potential cation channel C4 beta), mouse; experiment: positive allosteric modulators of mouse TRPC4, confirmation, cell-based, second round, Fluo-4, HEK293 TRPC4beta/mu-opioid, 1 µM (AID 2554;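 active = primary screen hit whose fluorescence ratio, in both repeats, exceeds the weak agonist control mean by 3 SD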); conditions: DAMGO EC20, Fluo-4 calcium flux, at 1 µM; active compounds read high
[4] = test system: TRPC4 beta (transient receptor potential cation channel C4), mouse; experiment: positive allosteric modulators of mouse TRPC4, confirmation, cell-based, Fluo-4, HEK293 TRPC4beta/mu-opioid (AID 2555;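 active = primary screen hit whose calcium fluorescence ratio, in both repeats, exceeds the weak agonist control mean by 3 SD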); conditions: DAMGO EC20, Fluo-4 calcium flux, at 10 µM; active compounds read high
[5] = biological target: Short transient receptor potential channel 4 (Mus musculus) (UniProt Q9QUQ5); experiment: inhibitors of mouse TRPC4 channel, confirmation, cell-based, Fluo4, HEK293 TRPC4beta/mu-opioid (AID 2636;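 active = calcium signal cut by more than 3 SD below the full-agonist control yet still positive, in both repeats and the earlier primary screen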); conditions: DAMGO, Fluo4 calcium flux, at 10 µM; active compounds read high
Sequence of Short transient receptor potential channel 4 (Mus musculus) (Q9QUQ5 whole entry, looked up): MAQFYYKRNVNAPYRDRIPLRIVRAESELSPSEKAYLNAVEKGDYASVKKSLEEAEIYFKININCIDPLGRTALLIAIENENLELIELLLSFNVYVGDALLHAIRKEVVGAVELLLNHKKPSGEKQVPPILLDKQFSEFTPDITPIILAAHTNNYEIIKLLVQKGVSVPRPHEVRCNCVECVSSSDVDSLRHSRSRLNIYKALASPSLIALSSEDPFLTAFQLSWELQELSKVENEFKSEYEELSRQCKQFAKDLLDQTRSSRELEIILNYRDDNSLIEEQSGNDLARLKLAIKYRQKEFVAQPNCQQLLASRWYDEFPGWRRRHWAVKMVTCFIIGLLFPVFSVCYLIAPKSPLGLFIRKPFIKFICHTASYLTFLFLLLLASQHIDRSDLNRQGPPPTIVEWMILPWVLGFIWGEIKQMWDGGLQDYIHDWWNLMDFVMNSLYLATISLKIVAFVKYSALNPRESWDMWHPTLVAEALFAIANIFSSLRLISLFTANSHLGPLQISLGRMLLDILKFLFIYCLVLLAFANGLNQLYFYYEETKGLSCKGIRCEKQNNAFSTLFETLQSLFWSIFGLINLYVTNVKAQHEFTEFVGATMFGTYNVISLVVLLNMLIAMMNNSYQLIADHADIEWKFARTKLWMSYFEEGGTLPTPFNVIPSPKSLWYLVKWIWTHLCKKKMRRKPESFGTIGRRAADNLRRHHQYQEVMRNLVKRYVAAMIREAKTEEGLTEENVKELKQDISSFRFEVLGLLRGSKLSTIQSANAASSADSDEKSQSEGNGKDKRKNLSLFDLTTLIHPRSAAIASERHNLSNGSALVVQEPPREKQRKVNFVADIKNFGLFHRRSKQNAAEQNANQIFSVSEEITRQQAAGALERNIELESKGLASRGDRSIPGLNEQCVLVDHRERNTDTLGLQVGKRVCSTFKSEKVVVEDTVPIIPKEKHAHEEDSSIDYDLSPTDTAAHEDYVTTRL

[6] = biological target: Short transient receptor potential channel 4 (Mus musculus) (UniProt Q9QUQ5); experiment: inhibitors of mouse TRPC4 channel, confirmation, cell-based, second round, Fluo4, HEK293 TRPC4beta/mu-opioid, 1 µM (AID 2637;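 active = calcium signal ratio cut to more than 3 SD under the fully stimulated control mean yet still positive, in both repeats and the primary screen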); conditions: Fluo4 calcium flux, DAMGO, at 1 µM; active compounds read high
[7] = biological target: Short transient receptor potential channel 4 (Mus musculus) (UniProt Q9QUQ5); experiment: mouse TRPC4 channel activators, dose response, cell-based, HEK293 TRPC4/mu-opioid, Fluo-4 calcium (AID 434937;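 active = primary screen activator hit with a dose response curve and TRPC4 channel activation at any tested dose; inactive = no activation, no dose response, or not a primary hit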); conditions: HEK293 TRPC4 cells, Fluo-4 calcium fluorescence ratio; series mostly up to 20 µM
[8] = biological target: Short transient receptor potential channel 4 (Mus musculus) (UniProt Q9QUQ5); experiment: TRPC4 positive allosteric modulators, dose response, cell-based, HEK293 TRPC4/mu-opioid, Fluo-4 calcium, EC20 DAMGO (AID 434941;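 active = earlier screen potentiator hit that boosts the TRPC4 ion channel at some dose, with a dose response; inactive = no potentiation, no dose response, or not a prior hit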;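 also: calcium entry triggered by an EC20 dose of DAMGO at the co-expressed mu-opioid receptor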); conditions: HEK293 TRPC4/mu-opioid cells, Fluo-4 calcium fluorescence; series mostly up to 20 µM
[9] = biological target: Short transient receptor potential channel 4 (Mus musculus) (UniProt Q9QUQ5); experiment: mouse TRPC4 channel inhibitors, dose response, cell-based, HEK293 TRPC4/mu-opioid, Fluo-4 calcium (AID 434942); conditions: HEK293 TRPC4/mu-opioid cells, DAMGO-evoked Fluo-4 calcium ratio; series mostly up to 20 µM
[10] = biological target: Short transient receptor potential channel 6 (Mus musculus) (UniProt Q61143); experiment: inhibition of mouse TRPC6 channel, confirmation, selectivity assay for TRPC4 inhibitor project, cell-based, HEK293, membrane potential dye, duplicate (AID 434948;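 active = active in primary screen and both duplicates, each dropping signal beyond three positive-control SD with fluorescence still positive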); conditions: HEK293 TRPC6, membrane potential dye fluorescence, at 10 µM, stimulated with maximal-effect acetylcholine; active compounds read high
Sequence of Short transient receptor potential channel 6 (Mus musculus) (Q61143 whole entry, looked up): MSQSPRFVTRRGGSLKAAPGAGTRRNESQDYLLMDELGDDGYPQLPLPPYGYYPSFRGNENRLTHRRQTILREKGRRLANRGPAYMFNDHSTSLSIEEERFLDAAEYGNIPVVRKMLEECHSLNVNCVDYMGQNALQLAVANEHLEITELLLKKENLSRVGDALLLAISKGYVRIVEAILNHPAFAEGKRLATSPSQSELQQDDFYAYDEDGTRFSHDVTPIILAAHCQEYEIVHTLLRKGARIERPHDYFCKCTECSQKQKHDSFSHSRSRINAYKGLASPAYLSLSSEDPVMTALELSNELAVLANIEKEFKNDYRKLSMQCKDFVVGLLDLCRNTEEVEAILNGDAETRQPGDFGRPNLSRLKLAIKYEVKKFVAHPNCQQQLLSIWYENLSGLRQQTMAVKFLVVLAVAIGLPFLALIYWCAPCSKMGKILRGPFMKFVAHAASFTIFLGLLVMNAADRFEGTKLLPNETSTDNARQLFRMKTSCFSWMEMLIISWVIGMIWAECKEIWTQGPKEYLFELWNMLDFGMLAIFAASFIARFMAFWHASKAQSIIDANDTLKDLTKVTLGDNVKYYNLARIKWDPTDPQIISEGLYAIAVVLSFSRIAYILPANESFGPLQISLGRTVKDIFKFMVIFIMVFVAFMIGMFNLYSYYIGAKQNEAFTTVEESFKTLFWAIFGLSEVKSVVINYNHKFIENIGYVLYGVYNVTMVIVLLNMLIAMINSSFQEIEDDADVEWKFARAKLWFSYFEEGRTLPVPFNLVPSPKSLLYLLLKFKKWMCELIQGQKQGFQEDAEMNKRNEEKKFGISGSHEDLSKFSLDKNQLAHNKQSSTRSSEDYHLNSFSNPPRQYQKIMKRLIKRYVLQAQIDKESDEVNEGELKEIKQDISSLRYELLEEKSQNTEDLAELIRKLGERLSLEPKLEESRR

[11] = biological target: Short transient receptor potential channel 6 (Mus musculus) (UniProt Q61143); experiment: activation of mouse TRPC6 channel, confirmation, selectivity assay for TRPC4 activator project, cell-based, HEK293, membrane potential dye, duplicate (AID 434950;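 active = membrane potential signal rise above negative control mean plus 3 SD in both duplicates, also active in the earlier TRPC4 screen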); conditions: HEK293 TRPC6, membrane potential fluorescence, at 10 µM; active compounds read high
[12] = biological target: Short transient receptor potential channel 6 (Mus musculus) (UniProt Q61143); experiment: TRPC6 potentiation by TRPC4 potentiator hits, confirmation, selectivity assay for TRPC4 potentiator project, HEK293 cells, membrane potential dye, duplicate (AID 434952;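 active = compound raising the membrane signal above positive-control mean plus 3 SD in both repeats, and a primary screen hit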); conditions: HEK293 TRPC6, membrane potential dye fluorescence, at 10 µM, maximal acetylcholine added after compound; active compounds read high
[13] = biological target: Short transient receptor potential channel 4 (Mus musculus) (UniProt Q9QUQ5); experiment: calcium flux activators in TRPC4/5HT1a cells, counter-screen for TRPC4 activator project, cell-based, second counter screen, HEK293 TRPC4/5HT1a, Fluo-4 (AID 434977;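 active = calcium signal rise above buffer-control mean plus 5 SD in both duplicates, and also a hit in the primary screen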); conditions: Fluo-4 calcium flux, at 10 µM; active compounds read high
[14] = calcium flux inhibitors in TRPC4/5HT1a cells, confirmation, counter-screen for TRPC4 inhibitor project, cell-based, second counter screen, HEK293 TRPC4/5HT1a, Fluo-4 (AID 434978;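 active = primary screen active whose calcium signal fell more than 3 SD beyond the full-serotonin control mean in both duplicate plates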;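 also: serotonin given first at submaximal then at maximal dose after compound preincubation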); conditions: Fluo-4 calcium flux, at 10 µM, serotonin added to trigger calcium flux; active compounds read high
[15] = test system: TRPC4 (mouse), co-expressed with 5HT1a in HEK293; experiment: calcium flux potentiators in TRPC4/5HT1a cells, confirmation, counter-screen for TRPC4 potentiator project, cell-based, second counter screen, HEK293 TRPC4/5HT1a, Fluo-4 (AID 434979;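 active = signal rise over 3 SD above mean of control wells given weak agonist, in both repeats and first screen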); conditions: Fluo-4 calcium flux, at 10 µM, serotonin added at its EC20 dose; active compounds read high
[16] = calcium flux activation in mu-opioid HEK293 cells, confirmation, counter-screen for TRPC4 activator project, cell-based, HEK293 mu-opioid receptor line (AID 449723;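 active = hit in primary screen, with calcium signal over 5 SD above buffer well mean in both duplicates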;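 also: counter screen cells carry the mu-opioid receptor alone and lack TRPC4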); conditions: Fluo-4 calcium fluorescence, at 10 µM; active compounds read high
[17] = calcium flux enhancement in mu-opioid HEK293 cells, confirmation, counter-screen for TRPC4 allosteric potentiator project, cell-based, HEK293 mu-opioid receptor line (AID 449724;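 active = calcium signal rise more than 3 SD above the low-dose agonist control mean, in both duplicate plates and the primary screen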); conditions: Fluo-4 calcium flux, at 10 µM, compound added before EC20 DAMGO stimulus; active compounds read high

CCOC(=O)c1c(C)oc2ccc(O)c(CN3CCCCC3)c12
inactive: outcome [1] | outcome [2] | outcome [3] | outcome [4] | outcome [5] | outcome [6] | outcome [7] | outcome [8] | outcome [9] | outcome [10] | outcome [11] | outcome [12] | outcome [13] | outcome [14] | outcome [15] | outcome [16] | outcome [17]

COc1ccc(CCn2c(N)c(C#N)c3nc4ccccc4nc32)cc1OC
inactive: outcome [1] | outcome [2] | outcome [3] | outcome [4] | outcome [5] | outcome [6] | outcome [7] | outcome [8] | outcome [9] | outcome [10] | outcome [11] | outcome [12] | outcome [13] | outcome [14] | outcome [15] | outcome [16] | outcome [17]

Cn1c(/N=C/c2ccccc2[N+](=O)[O-])nc2ccccc21
active: potentiation [15] 11.9%
inactive: outcome [1] | outcome [2] | outcome [3] | outcome [4] | outcome [5] | outcome [6] | outcome [7] | outcome [8] | outcome [9] | outcome [10] | outcome [11] | outcome [12] | outcome [13] | outcome [14] | outcome [16] | outcome [17]

Nc1nn2c(C(F)(F)F)cc(=O)[nH]c2c1N=Nc1cccc(F)c1
inactive: outcome [1] | outcome [2] | outcome [3] | outcome [4] | outcome [5] | outcome [6] | outcome [7] | outcome [8] | outcome [9] | outcome [10] | outcome [11] | outcome [12] | outcome [13] | outcome [14] | outcome [15] | outcome [16] | outcome [17]

COc1ccc(-n2cc(CNCc3cccnc3)c(-c3cccc(F)c3)n2)cc1
inactive: outcome [2] | outcome [3] | outcome [4] | outcome [5] | outcome [6] | outcome [7] | outcome [8] | outcome [9] | outcome [10] | outcome [11] | outcome [12] | outcome [13] | outcome [14] | outcome [15] | outcome [16] | outcome [17]
active: activation [1] 84%

CCN(CC)CC(=O)Nc1ccccc1SCC(=O)Nc1ccsc1C(=O)OC
inactive: outcome [1] | outcome [2] | outcome [3] | outcome [4] | outcome [5] | outcome [6] | outcome [7] | outcome [8] | outcome [9] | outcome [10] | outcome [11] | outcome [12] | outcome [13] | outcome [14] | outcome [15] | outcome [16] | outcome [17]

Cc1cc(S(=O)(=O)NC2CCN(Cc3ccccc3)CC2)c(C)cc1Cl
inactive: outcome [1] | outcome [2] | outcome [3] | outcome [4] | outcome [5] | outcome [6] | outcome [7] | outcome [8] | outcome [9] | outcome [10] | outcome [11] | outcome [12] | outcome [13] | outcome [14] | outcome [16] | outcome [17]
active: potentiation [15] 23.1%

CC1CCN(CC(O)COCCC23CC4CC(CC(C4)C2)C3)CC1 (stereo not given)
inactive: outcome [1] | outcome [2] | outcome [3] | outcome [4] | outcome [5] | outcome [6] | outcome [7] | outcome [8] | outcome [9] | outcome [10] | outcome [11] | outcome [12] | outcome [13] | outcome [14] | outcome [15] | outcome [16] | outcome [17]

OC(CNCCc1ccc(C(F)(F)F)cc1)COc1ccc2ccccc2c1 (stereo not given)
inactive: outcome [1] | outcome [2] | outcome [3] | outcome [4] | outcome [5] | outcome [6] | outcome [7] | outcome [8] | outcome [9] | outcome [10] | outcome [11] | outcome [12] | outcome [13] | outcome [14] | outcome [15] | outcome [16] | outcome [17]

N=c1c(C(=O)NCC2CCCO2)cc2c(=O)n3ccccc3nc2n1Cc1ccc(Cl)cc1 (stereo not given)
active: potentiation [4] 57% | potentiation [15] 61%
inactive: outcome [1] | outcome [2] | outcome [3] | outcome [5] | outcome [6] | outcome [7] | outcome [8] | outcome [9] | outcome [10] | outcome [11] | outcome [12] | outcome [13] | outcome [14] | outcome [16] | outcome [17]

COc1ccc(C(=O)Nc2ccccc2N2CCN(C(=O)c3ccccc3)CC2)cc1Br
active: inhibition [5] 75%
inactive: outcome [1] | outcome [2] | outcome [3] | outcome [4] | outcome [6] | outcome [7] | outcome [8] | outcome [9] | outcome [10] | outcome [11] | outcome [12] | outcome [13] | outcome [14] | outcome [15] | outcome [16] | outcome [17]

COc1cc(C2c3c(-c4ccccc4)n[nH]c3C(=O)N2c2ccccc2)ccc1O (stereo not given)
active: potentiation [4] 16% | potentiation [15] 17%
inactive: outcome [1] | outcome [2] | outcome [3] | outcome [5] | outcome [6] | outcome [7] | outcome [8] | outcome [9] | outcome [10] | outcome [11] | outcome [12] | outcome [13] | outcome [14] | outcome [16] | outcome [17]

C=CCNC(=S)N1CCN(CCN=Cc2c(C)[nH]n(-c3ccc([N+](=O)[O-])cc3)c2=O)CC1
inactive: outcome [1] | outcome [2] | outcome [3] | outcome [4] | outcome [5] | outcome [6] | outcome [7] | outcome [8] | outcome [9] | outcome [10] | outcome [11] | outcome [12] | outcome [13] | outcome [14] | outcome [15] | outcome [16] | outcome [17]

CN(C)CCCNc1ncnc2c1cnn2Cc1ccccc1Cl
inactive: outcome [1] | outcome [2] | outcome [3] | outcome [5] | outcome [6] | outcome [7] | outcome [8] | outcome [9] | outcome [10] | outcome [11] | outcome [12] | outcome [13] | outcome [14] | outcome [16] | outcome [17]
active: potentiation [4] 15% | potentiation [15] 19.8%

CCOC(=O)c1ccc(N=C2C(=S)N(c3ccc(C(=O)OCC)cc3)C(=N)N2/N=C/c2ccccc2)cc1
inactive: outcome [1] | outcome [2] | outcome [3] | outcome [4] | outcome [5] | outcome [6] | outcome [7] | outcome [8] | outcome [9] | outcome [10] | outcome [11] | outcome [12] | outcome [13] | outcome [14] | outcome [15] | outcome [16] | outcome [17]

Reference: PubChem BioAssay
